Sm TGR block = inhibitors of Schistosoma mansoni thioredoxin glutathione reductase. AID 485364. actives 3% (n = 360,000). Potency, µM (top dose mostly 114 µM), most hits filed as inhibitors. Q962Y6. purified TGR, DTNB reduction, TNB absorbance 405 nm; active = well fitted inhibition curve with a large enough effect; inconclusive = small, poorly fitted or top-dose-only effect; inactive = no such curve, though single readings can be large or run the other way; note: nearly all actives have a fitted effect of over 60% in size
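TGR 20 nM + NADPH 100 uM (dispensed conc.), cpd preinc 15 min RT; start with NADPH (500 uM addition) then DTNB (15 mM addition). Kinetic TNB absorbance, 405 nm filter. Four-parameter Hill fit across titration.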
SARS PLpro yeast = SARS-CoV PLP inhibition in yeast | AID 485353 | actives 0.19% (n = 330,000) | Potency, µM (series often up to 32.9 µM), usual class: activators | S. cerevisiae expressing SARS-CoV PLpro, growth rescue; calls by dose curve; note: nearly all actives have a fitted effect of over 55% in size
Numbers stand for hits; 0 = inactive; ? = inconclusive; - = no result given. Sampled rows, rich in hits. Any-hit rate of the full collection: about 3%.

SMILES	Sm TGR block	SARS PLpro yeast
CC(=O)N[C@@H](Cc1c[nH]c2ccccc12)C(=O)OCC(=O)Nc1ccc(Cl)c(S(=O)(=O)N(C)C)c1	0	0
COc1ccc(C2=NCC(=O)N(CC(=O)NCc3ccco3)c3sc4c(c32)CCCC4)cc1	?	0
O=C(Nc1ccc(OC(F)(F)F)cc1)C(NS(=O)(=O)c1cccc2nsnc12)c1ccccc1 (stereo not drawn)	0	-
COc1cc2c(cc1OC)C(C1C(=O)CC(C)(C)CC1=O)N(C(=O)CCl)CC2 (stereo not drawn)	?	0
COc1ccc(C(C)=O)cc1COC(=O)c1cccc(N(C)C)c1	0	0
Cc1ccc(N(C(=O)c2snc(C(N)=O)c2N)C(C(=O)NC2CCCC2)c2ccco2)cc1 (stereo not drawn)	40µM	0
COC(=O)c1cn[nH]c1NC(=S)Nc1ccccc1C	45µM	0
Cc1ccccc1-c1noc(CSc2nnc(Cc3ccccc3)n2-c2ccc(F)cc2)n1	0	-
O=C(Cn1nc(N2CCN(c3ccccc3)CC2)ccc1=O)NCc1cccc(Cl)c1	0	-
Cc1ccc(S(=O)(=O)NC2OC(=O)C(Cl)=C2Cl)cc1 (stereo not drawn)	2.8µM	0
CC(CCc1ccccc1)NC(=O)COC(=O)c1ccc([N+](=O)[O-])cc1 (stereo not drawn)	0	0
CCOC(=O)CNC(c1ccccc1)c1cc(Br)ccc1NC(=O)CCN1CCOCC1 (stereo not drawn)	6.3µM	0
O=C(Nc1ccccc1)c1cc(-n2cnnc2)ccc1Cl	0	10µM
COc1ccc(C(C(=O)NCC2CCCO2)N(C(=O)Cn2nnc3ccccc32)c2ccccc2C(C)=O)cc1OC (stereo not drawn)	0	0
COc1ccc(OCC(=O)N2CCN(c3cccc(Cl)c3)CC2)cc1	0	0
OC(C#CCN1CCOCC1)(c1ccccc1)C1CCCC1 (stereo not drawn)	?	0
O=C(CCc1ccccc1)N1CCc2c([nH]c3ccccc23)C1c1ccc(F)cc1 (stereo not drawn)	0	-
CCOC(=O)C1CCN(C(=O)Nc2ccc3nc(-c4ccco4)c(-c4ccco4)nc3c2)CC1	0.71µM	0
CCCCC(=O)NNC(=O)c1c(O)c2ccccc2[nH]c1=O	0	0
O=C1CC(=O)N(Cc2ccco2)C(=S)N1	1.8µM	0
Cc1ccc(S(=O)(=O)Nc2cccc3cccnc23)cc1	0	0
Cc1ccc(C(=O)Nc2nnc(S(=O)(=O)N(C)Cc3ccc(F)cc3)s2)cc1	0	-
CC(C)Oc1ccc(C2C(C#N)=C(N)Oc3c2oc(CO)cc3=O)cc1 (stereo not drawn)	0	0
O=C(O)CCN1C(=O)C(=C2CCCCCC2)SC1=S	?	0
COC(=O)c1scc(C)c1NC(=O)Nc1ccccc1	0	0
SMILES	Sm TGR block	SARS PLpro yeast
CCCC(=O)Nc1c2c(nn1-c1ccccc1)CSC2	0	0
COc1ccc(C(C(=O)NCC2CCCO2)N(C(=O)Cn2nnc3ccccc32)c2ccc(NC(C)=O)cc2)cc1 (stereo not drawn)	0	0
COc1ccc(C(C)=O)cc1COC(=O)c1cc(=O)c2ccccc2o1	1.8µM	0
O=Cc1ccc(N2Cc3ccccc3C2)cc1	?	0
CCOc1ccc(NC(=O)c2oc3ccccc3c2NC(=O)C(C)Oc2ccccc2)cc1 (stereo not drawn)	0	-
Cc1ccc(-c2ccccc2)n1-c1ccc(C(=O)O)cc1	50µM	0
O=c1ccc(-c2ccc(S(=O)(=O)Nc3cccc(Br)c3)o2)n[nH]1	50µM	0
O=c1cc(CN2CCc3ccccc32)nc2sccn12	?	0
O=C(Nc1ccc(S(=O)(=O)Nc2ccccc2)cc1)N1CCCC1	0	-
COc1ccc(Cn2cc([N+](=O)[O-])nc2C)cc1[N+](=O)[O-]	0	0
O=C(/C=C/c1ccco1)N1CCc2ccccc21	7.9µM	0
O=S(=O)(c1ccccc1)c1ncc(C(F)(F)F)cc1O	0	0
COc1ccc(C2C(C(=O)c3ccco3)=C(O)C(=O)N2c2nnc(C)s2)cc1 (stereo not drawn)	-	0
Cc1ccc(C)c(NC(=O)CSc2nnc(NC(=O)Nc3ccccc3)s2)c1	0	-
CC(=NCCN1CCOCC1)c1c(O)n(-c2ccccc2C)c(=O)[nH]c1=O	0	0
CCOc1ccccc1CNC(=O)c1cnn(-c2ccc(C)cc2)c1-n1cccc1	0	-
BrCC1C[n+]2c(SCc3ccccc3)nc3sc4c(c3c2O1)CCCC4 (stereo not drawn)	32µM	0
COc1ccc(C(C)=O)cc1COC(=O)Cc1n[nH]c(=O)c2ccccc12	18µM	0
COc1ccc(C2=CC(=O)C=CC2=O)cc1	0.89µM	0
CCN(c1ccc(OC)cc1)S(=O)(=O)c1c(C(=O)N2CCCCCC2)c(C)n(C)c1C	0	-
N=C(N)SCc1ccc(Cl)cc1Cl	0	0
COc1cccc(OCCOc2ccc(/C=C3/SC(=S)NC3=O)cc2)c1	0	0
COc1ccc(Cn2c(C)nc([N+](=O)[O-])c2SCC(=O)O)cc1[N+](=O)[O-]	35µM	0
COc1ccc2c(c1)C1C=CCC1C(c1cc3c(cc1Br)OCO3)N2 (stereo not drawn)	?	0
O=C(O)CSc1cc(NS(=O)(=O)c2cccc([N+](=O)[O-])c2)c2ccccc2c1O	1.8µM	0
SMILES	Sm TGR block	SARS PLpro yeast
CC(C)(C)OC(=O)N1CC=C2C(C#N)=C(N)C(C#N)(C#N)C(c3cccs3)C2C1 (stereo not drawn)	?	0
CC(C)(CCl)C(=O)Nc1ccc(OC(F)(F)F)cc1	0	0
CCOC(=O)N1CCc2c(sc3c2c(=O)n(Cc2ccccc2)c(=O)n3CC(=O)Nc2ccc(C)c(C)c2)C1	0	-
Cc1ccc(-n2nc(CO)c(C(=O)NCCCc3ccccc3)n2)cc1C	0	-
CCOC(=O)C1CCN(C(=O)Nc2ccc3c(c2)nc(C)n3C)CC1	0	0
O=C(Nc1ccc2nc(SCC(=O)N3CCCC3)sc2c1)c1cccc(Br)c1	0	-
COc1ccc(Oc2nc3c(c(=O)n(C)c(=O)n3C)n2Cc2ccc(Cl)cc2Cl)cc1	0	-
Cc1cc(C)c2c(n1)SCCN2C(=O)Nc1ccc(C(=O)Nc2ccc(C(C)C)cc2)cc1	0	-
Cn1c(=O)c([N+](=O)[O-])c(NCCCn2ccnc2)c2ccccc21	0	0
Cc1[nH]n(-c2ccccc2)c(=O)c1/C=N/NC(=O)COc1ccccc1[N+](=O)[O-]	0	14µM
CCOC(=O)c1cc2c3ccccc3n(CC)c2nc1N	0	0
Cc1ccc(Nc2nc3ccccc3c3nncn23)cc1C	0	-
Cc1c(Cl)cccc1NC(=O)CSc1ncc2c(n1)-c1ccccc1N(C)S2(=O)=O	0	-
CCOc1ccccc1CNC(=O)c1ccc2c(c1)N(Cc1ccc(C)cc1)CCS2	0	-
COc1ccc(-c2noc(-c3ccc(NC(C)c4ccccc4)c([N+](=O)[O-])c3)n2)cc1OC (stereo not drawn)	0	-
CCOc1ccc(S(=O)(=O)Nc2cc(SCC(=O)O)c(O)c3ccccc23)cc1	7.1µM	0
COc1ccc(C(C)=O)cc1COC(=O)c1cccnc1SC	3.2µM	0
O=C1/C(=C/c2ccco2)CCC1C1CCCC1 (stereo not drawn)	50µM	0
COc1ccccc1CCNC(=O)C(=O)NCC1OCCN1S(=O)(=O)c1ccc(C)cc1 (stereo not drawn)	0	0
N/C(CS(=O)(=O)c1ccccn1)=N\OC(=O)c1ccccc1Cl	40µM	0
Cc1cccn2c(=O)c3cc(C(=O)NCc4ccccc4Cl)sc3nc12	0	-

Screening results deposited in PubChem BioAssay by National Center for Advancing Translational Sciences (NCATS).
